# In the library only some 4.7% were active in any assay of this set; here they are far more common.
# D1 ag = Allosteric Agonists of the Human D1 Dopamine Receptor: qHTS; AID 504660, 2011; activation, % at 2 µM; HEK293 T-REx D1 cells, calcium flux, agonist mode; 1% of 360,000 active; note: 0% is about no effect
# Target sequence (P21728 whole entry, looked up): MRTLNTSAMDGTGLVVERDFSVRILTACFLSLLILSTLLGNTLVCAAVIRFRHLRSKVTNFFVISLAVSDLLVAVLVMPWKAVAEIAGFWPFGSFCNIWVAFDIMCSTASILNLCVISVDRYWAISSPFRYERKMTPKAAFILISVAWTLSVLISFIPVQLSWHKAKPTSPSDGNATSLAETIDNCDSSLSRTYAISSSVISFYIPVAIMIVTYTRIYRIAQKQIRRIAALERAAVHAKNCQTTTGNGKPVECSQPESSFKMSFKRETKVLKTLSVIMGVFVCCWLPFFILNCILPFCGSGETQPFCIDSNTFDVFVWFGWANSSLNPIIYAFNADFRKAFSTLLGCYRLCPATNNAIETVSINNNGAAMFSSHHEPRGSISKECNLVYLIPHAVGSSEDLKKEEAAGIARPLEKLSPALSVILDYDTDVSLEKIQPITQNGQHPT
#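 Tetracycline-induced HEK293 TREx D1 cells, force-coupled to calcium signalling, were dye-loaded with a no-wash calcium kit. Compound was pin-added after a 10 s baseline. Fluorescence was read kinetically at 1 cycle/s for 180 s, with calcium rises flagged as agonism.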
# TRHR PAM = qHTS for Small Molecule Agonists and Allosteric Enhancers of Human TRH Receptor: Primary Screen for Enhancers | Thyrotropin-releasing hormone receptor (Homo sapiens), P34981 | enhancement, % at 2 µM | TRHR cells, fluo-8 calcium fluorescence, EC20 TRH enhancement | 0.66% of 360,000 active; in the data active = enhancement above about 30%; note: 0% is about no effect
#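 TRHR-expressing cells loaded with fluo-8 calcium dye were read kinetically (ex 480/em 530) during compound addition, then stimulated with an EC20 of TRH (10 nM final). Enhancement of the Gq-mediated intracellular calcium response was scored.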
# D1 antagonist = Antagonist of Human D 1 Dopamine Receptor: qHTS; D(1A) dopamine receptor (Homo sapiens), P21728; HEK293 TREx D1 cells, calcium flux, dopamine EC80; active compounds read low; activity change, negative = inhibition, % at 10 µM; 3.2% of 360,000 active; AID 504652, 2011; in the data active = activity change below about -30%; note: % is set by controls: 0 for no effect and ±100 for the full control effect
#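 HEK293 T-REx cells expressing inducible, force-coupled D1 receptor; no-wash Ca dye, 30–90 min RT. Cmpd → 180 s read at 1 Hz → EC80 DA → 180 s read.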
# TRHR agonist = qHTS for Small Molecule Agonists and Allosteric Enhancers of Human TRH Receptor: Primary Screen for Agonists. 0.18% of 360,000 active. TRHR cells, calcium flux fluo-8, FDSS agonist mode. Thyrotropin-releasing hormone receptor (Homo sapiens), P34981. activation, % at 2 µM; note: 0% is about no effect
#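 In this calcium-flux screen, cells bearing human TRHR are dye-loaded with fluo-8, baselined for 10 cycles, then exposed to library compounds; positive kinetic calcium responses during the agonist phase mark hits, with TRH as control.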
# D1 PAM = Potentiators of Human D1 Dopamine Receptor: qHTS. D(1A) dopamine receptor (Homo sapiens), P21728. HEK293 TREx D1 cells, calcium flux, dopamine EC20 potentiation. potentiation, % at 10 µM. 0.036% of 360,000 active; in the data active = potentiation above about 30%; note: 0% is about no effect
# * = called active by the depositor; / = no result shown; ! = a repeat was not active. Cut-off read from the data, not from the text of the source, unless noted: active = activation above about 30%; inactive = the rest.
SMILES,D1 ag,TRHR PAM,D1 antagonist,TRHR agonist,D1 PAM
CCOC(=O)c1c(NC(C)=O)c2c3c(sc2n1Cc1nc(-c2ccccc2Cl)oc1C)CCCC3,2,-6,-5,0,-2
COC(=O)c1ccccc1NC(=O)CNc1ccc(F)c(S(=O)(=O)N2CCOCC2)c1,0,1,-51*,0,2
O=C(COc1ccc([N+](=O)[O-])cc1)NC(=O)NC1CCS(=O)(=O)C1 (stereo unspecified),5,6,-45*,0,-6
C#CCNC(=O)C1=C[C@H](C2CCCCC2)C[C@H](OCc2ccc(CO)cc2)O1,9,-2,-35*,-1,-4
S=c1[nH]nc(-c2n[nH]c3c2CCC3)n1/N=C/C=C/c1ccco1,1,39*,-3,-1,0
CCOc1ccc(NC(=O)N(C)CCc2c(C)nn(C)c2C)cc1,-1,-3,-4,0,-1
S=C(Nc1ccccc1)N1N=CCC1c1ccccc1 (stereo unspecified),2,12,/,0,-4
CC(C)C(=O)Nc1nnc(SCC(=O)Nc2ccc3c(c2)OCO3)s1,12,2,-41*,0,-6
Cc1ccc(C)c(-n2cc(CNCCCn3cccn3)c(-c3ccccc3)n2)c1,40*,-2,-7,2,6
CCOC(=O)C1CCN(S(=O)(=O)c2ccccc2)CC1,3,0,-10,0,-6
COC(=O)N/N=C\c1c(C)[nH]n(-c2ccccc2)c1=O,1,2,-3,0,-8
COc1cccc(-c2cccc(NC(=O)C3CCN(CC4CCOC4)CC3)c2)c1 (stereo unspecified),1,2,6,0,-5
CCOc1ccccc1NC(=O)CN1CCC(NC(=O)c2ccccc2C)CC1,2,-6,-8,-1,-4
COc1ccc(CNS(=O)(=O)c2ccc(N3CCCCS3(=O)=O)cc2)cc1,16,-6,-14,1,-1
COc1ccc(CN(C(=O)Cn2nnc(-c3ccc(C)o3)n2)C(C(=O)NCC2CCCO2)c2ccco2)cc1 (stereo unspecified),0,-1,-42*,0,-6
COc1ccccc1CNC(=O)CN1C(=O)CSc2c1c(C)nn2-c1ccccc1,0,0,-5,-1,-4
Cc1cccc(C)c1NC(=O)CSc1nnc(-c2cnccn2)n1C,1,3,-51*,0,-4
COc1ccc(-n2c(=O)c3ccc(C(=O)NCc4ccc(C)cc4)cc3n(Cc3ccc(F)cc3Cl)c2=O)cc1,0,-2,-2,1,0
O=C(Nc1nc(-c2ccc(F)cc2)cs1)c1cccc(N2C(=O)CCC2=O)c1,3,-4,-1,0,-8
COc1ccc2c(c1OC)C(=O)N1C2SC(C)(C)[C@H]1C(=O)NC(C)C (stereo partly specified),4,-7,7,1,4
O=C(CNc1ccccc1)N/N=C/c1c[nH]c2ccccc12,7,2,-4,-1,1
Nc1ccc2nc(-c3ccccc3)c(-c3ccccc3)nc2c1,61*,19,0,32*,9
CC(C)N1CCc2c(sc(NC(=O)c3ccc(S(=O)(=O)N4CCc5ccccc54)cc3)c2C(N)=O)C1,32*,-2,6,24,-3
CCCCN1CCc2nc(N3CCN(c4ncccn4)CC3)ncc2C1,0,-5,3,1,1
COc1ccc(CCN2CC(C(=O)OCC(=O)N(C)Cc3ccccc3)CC2=O)cc1OC (stereo unspecified),2,10,-35*,0,-8
SMILES,D1 ag,TRHR PAM,D1 antagonist,TRHR agonist,D1 PAM
CN(C)c1ccc(N=C/C=C2/N(C)c3ccccc3C2(C)C)cc1,22,-6,-30*,3,-12
CS(=O)(=O)Nc1ccc(C2=NN(C(=O)c3ccccc3)C(c3cccs3)C2)cc1 (stereo unspecified),-1,-2,-34*,0,-9
COc1ccccc1CCN1CCCC(CN(C)CC(C)(C)CO)C1 (stereo unspecified),1,24,22,24,-2
COc1ccc(NC(=O)CN(C)C2CCCCC2)cc1Cl,3,-1,-45*,2,3
COc1ccc(/C=C2\SC(=O)N(CCNC(=O)C3CCN(S(=O)(=O)c4cccs4)CC3)C2=O)cc1,6,1,-35*,0,-6
Cc1c(N=Nc2c(-c3ccc([N+](=O)[O-])cc3)[nH]n(C(N)=S)c2=O)cccc1[N+](=O)[O-],23,-1,-28,0,-6
COCCCNC(=O)CCc1c(C)nc2c(-c3ccc(F)cc3)c(C)nn2c1C,2,3,-34*,-1,-13
CCC(C)NC(=O)c1ccccc1NC(=O)c1ccc(CSc2ccccc2)cc1 (stereo unspecified),36*,-1,-4,2,-4
COc1cccc(/C=C2\SC(=S)N(CCCC(=O)N3CCCCC3CCO)C2=O)c1 (stereo unspecified),8,-4,9,0,3
O=C(Nc1cccc(-c2cccc(Cl)c2)c1)C1CCN(Cc2ccc(CO)o2)CC1,15,6,-12,0,-14
C=CCNC(=O)c1onc(CSc2cccc3ccccc23)c1C(=O)O,3,33*,23,0,-6
O=C(NC1CCCCC1)c1cc(S(=O)(=O)N2CCOCC2)ccc1Cl,1,12,-17,0,-4
Cc1ccc(/C=N/NC(=O)c2nnn(-c3nonc3N)c2-c2ccccc2)o1,34*,5,-15,0,-4
COc1ccccc1CNC(=O)C(CC(C)C)NS(=O)(=O)c1ccc2c(c1)oc(=O)n2C (stereo unspecified),1,-23,-32*!,0,3
Cc1ccc(C(=O)Nc2ccc(C)c(S(=O)(=O)N3CCOCC3)c2)c(C)c1,6,5,-42*,0,-12
N#CC1=C(N)NC(SCc2ccc(F)cc2)=C(C#N)C12CCCCC2,10,-5,-31*,1,-4
O=C(O)CC1SC(=Nc2ccccc2)N(c2ccccc2)C1=O (stereo unspecified),-1,1,-31*,0,-5
O=C(Nc1ncc([N+](=O)[O-])s1)c1cccc([N+](=O)[O-])c1,32*,8,-25,3,-16
COc1ccc(CCNC(=O)CCc2c(C)c3cc4c(C)coc4cc3oc2=O)cc1,22,-2,-51*,0,-1
O=C(NCc1ccco1)c1ccc2snnc2c1,-1,32*,-14,0,-6
Brc1ccccc1-n1ncc2c1ncn1nc(Cc3ccccc3)nc21,0,-4,-63*,0,0
